# Test results as given in PMC7862700, “An all-to-all approach to the identification of sequence-specific readers for epigenetic DNA modifications on cytosine”.
# Key:
# Assay in all cases: DAPPL (digital affinity profiling via proximity ligation, sequencing); 10 mM Tris-HCl pH 7.5, 50 mM NaCl, 1 mM DTT, 4% glycerol, room temperature, 30 min; GST-TFs on glutathione beads, 16-mer random dsDNA library, 0.1% formaldehyde crosslink after washing; high values mean tight binding
# Settings in all cases: protein: recombinant; tags: N-terminal GST; dsDNA, one strand shown
# [1] = target: T1, ERF (Homo sapiens, UniProt P50548 1-548)
# T1 sequence: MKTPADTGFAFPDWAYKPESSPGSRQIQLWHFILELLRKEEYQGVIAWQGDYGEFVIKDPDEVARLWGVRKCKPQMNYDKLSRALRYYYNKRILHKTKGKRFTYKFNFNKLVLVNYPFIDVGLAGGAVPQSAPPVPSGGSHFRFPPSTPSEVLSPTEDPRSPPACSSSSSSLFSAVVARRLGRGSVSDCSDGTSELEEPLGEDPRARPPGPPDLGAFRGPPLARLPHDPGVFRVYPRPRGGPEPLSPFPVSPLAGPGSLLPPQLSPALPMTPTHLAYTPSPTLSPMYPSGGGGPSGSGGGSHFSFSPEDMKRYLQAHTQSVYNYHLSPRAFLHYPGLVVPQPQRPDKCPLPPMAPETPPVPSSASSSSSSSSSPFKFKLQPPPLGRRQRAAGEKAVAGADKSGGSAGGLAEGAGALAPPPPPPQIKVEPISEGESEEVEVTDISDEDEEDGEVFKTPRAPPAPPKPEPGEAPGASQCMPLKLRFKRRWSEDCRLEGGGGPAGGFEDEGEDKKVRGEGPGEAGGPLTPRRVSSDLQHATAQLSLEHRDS
# In short: (§1)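 The binding signal reported is, for every hexamer, its read frequency for a factor over its read frequency for the tag-only sample. Reads came from pools of yeast-expressed, GST-fused human transcription factors on glutathione beads, barcoded with DNA and mixed with that sample, which were incubated with 200 nmole of a random double-stranded 16-mer DNA library in Tris/NaCl/DTT/glycerol buffer at room temperature for 30 min. After washing, the pools were crosslinked with 0.1% formaldehyde, proximity-ligated with BsaI/T4 ligase for 1 h at 37 °C, PCR-amplified and sequenced on an Illumina NextSeq500.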
# [2] = target: T2, ETV3L (Homo sapiens, UniProt Q6ZN32 1-361)
# T2 sequence: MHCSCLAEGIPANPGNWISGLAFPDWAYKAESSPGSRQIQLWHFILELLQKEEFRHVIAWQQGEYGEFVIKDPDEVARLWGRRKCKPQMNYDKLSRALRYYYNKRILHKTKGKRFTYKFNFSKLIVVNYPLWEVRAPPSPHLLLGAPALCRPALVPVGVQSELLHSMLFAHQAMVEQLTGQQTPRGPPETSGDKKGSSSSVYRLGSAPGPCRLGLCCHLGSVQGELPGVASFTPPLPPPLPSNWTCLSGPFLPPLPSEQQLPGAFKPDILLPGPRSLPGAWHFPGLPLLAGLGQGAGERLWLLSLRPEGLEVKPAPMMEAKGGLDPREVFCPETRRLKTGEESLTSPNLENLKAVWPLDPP
# In short: as §1
# [3] = target: T3, ETS2 (Homo sapiens, UniProt P15036 1-469)
# T3 sequence: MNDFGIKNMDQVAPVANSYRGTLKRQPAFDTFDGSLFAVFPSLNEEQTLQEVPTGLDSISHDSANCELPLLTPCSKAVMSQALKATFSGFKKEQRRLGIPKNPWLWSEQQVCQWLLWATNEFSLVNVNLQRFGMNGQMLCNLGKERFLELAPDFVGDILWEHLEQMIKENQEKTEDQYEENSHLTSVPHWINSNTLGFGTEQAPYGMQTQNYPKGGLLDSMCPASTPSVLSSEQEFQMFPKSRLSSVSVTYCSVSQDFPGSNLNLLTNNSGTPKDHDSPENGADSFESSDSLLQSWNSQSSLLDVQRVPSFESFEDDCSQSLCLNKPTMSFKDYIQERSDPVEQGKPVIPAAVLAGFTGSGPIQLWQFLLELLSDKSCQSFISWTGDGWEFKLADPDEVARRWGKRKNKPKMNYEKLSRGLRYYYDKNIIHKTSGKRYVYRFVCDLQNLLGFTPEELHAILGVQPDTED
# In short: as §1
# [4] = target: T4, SPDEF (Homo sapiens, UniProt O95238 1-335)
# T4 sequence: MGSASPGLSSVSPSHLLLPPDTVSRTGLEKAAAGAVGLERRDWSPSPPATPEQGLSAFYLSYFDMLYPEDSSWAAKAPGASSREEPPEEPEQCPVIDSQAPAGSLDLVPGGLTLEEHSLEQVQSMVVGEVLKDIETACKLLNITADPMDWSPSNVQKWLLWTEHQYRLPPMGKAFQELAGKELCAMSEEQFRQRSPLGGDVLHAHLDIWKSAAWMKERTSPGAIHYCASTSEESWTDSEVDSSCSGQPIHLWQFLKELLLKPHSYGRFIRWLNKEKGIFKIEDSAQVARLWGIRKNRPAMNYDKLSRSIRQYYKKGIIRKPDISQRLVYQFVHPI
# In short: as §1
# [5] = target: T5, ETV7 (Homo sapiens, UniProt Q9Y603 1-341)
# T5 sequence: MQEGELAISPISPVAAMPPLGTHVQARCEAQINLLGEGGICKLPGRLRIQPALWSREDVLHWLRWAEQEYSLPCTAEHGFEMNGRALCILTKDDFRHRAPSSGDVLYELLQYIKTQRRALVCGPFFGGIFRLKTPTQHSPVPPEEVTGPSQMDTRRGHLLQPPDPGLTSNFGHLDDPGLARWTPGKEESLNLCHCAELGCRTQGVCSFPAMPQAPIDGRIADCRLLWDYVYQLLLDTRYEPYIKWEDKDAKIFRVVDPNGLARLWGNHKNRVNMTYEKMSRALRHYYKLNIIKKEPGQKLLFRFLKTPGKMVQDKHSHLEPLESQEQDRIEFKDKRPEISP
# In short: as §1
# [6] = target: T6, ELF5 (Homo sapiens, UniProt Q9UKW6-2 1-255)
# T6 sequence: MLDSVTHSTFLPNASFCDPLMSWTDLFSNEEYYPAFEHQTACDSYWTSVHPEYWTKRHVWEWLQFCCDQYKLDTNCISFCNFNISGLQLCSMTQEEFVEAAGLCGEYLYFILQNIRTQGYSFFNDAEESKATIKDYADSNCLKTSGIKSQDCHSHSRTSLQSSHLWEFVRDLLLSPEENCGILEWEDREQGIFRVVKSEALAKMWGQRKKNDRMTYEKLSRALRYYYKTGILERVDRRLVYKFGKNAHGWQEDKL
# In short: as §1
# [7] = target: T7, ETV3 (Homo sapiens, UniProt P41162-2 1-143)
# T7 sequence: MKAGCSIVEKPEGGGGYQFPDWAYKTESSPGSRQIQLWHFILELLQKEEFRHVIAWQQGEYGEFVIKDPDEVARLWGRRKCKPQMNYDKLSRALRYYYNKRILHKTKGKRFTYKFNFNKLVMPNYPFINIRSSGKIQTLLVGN
# In short: as §1
# [8] = target: ETV6 (Homo sapiens, UniProt P41212 1-452)
# In short: as §1
# Chain of ETV6 (P41212 whole entry): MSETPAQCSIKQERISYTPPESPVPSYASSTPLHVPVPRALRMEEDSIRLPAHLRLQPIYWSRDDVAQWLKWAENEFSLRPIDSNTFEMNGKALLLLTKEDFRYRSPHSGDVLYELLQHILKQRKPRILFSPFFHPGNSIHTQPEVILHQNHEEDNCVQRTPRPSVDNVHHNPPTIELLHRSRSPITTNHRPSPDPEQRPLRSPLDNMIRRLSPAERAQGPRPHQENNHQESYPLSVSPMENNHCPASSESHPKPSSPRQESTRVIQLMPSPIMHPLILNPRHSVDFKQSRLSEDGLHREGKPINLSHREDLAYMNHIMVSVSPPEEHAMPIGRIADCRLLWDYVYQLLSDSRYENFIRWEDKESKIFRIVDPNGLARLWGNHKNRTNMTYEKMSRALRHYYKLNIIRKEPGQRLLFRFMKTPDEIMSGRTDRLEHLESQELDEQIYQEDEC
Sequence,binding signal [1],binding signal [2],binding signal [3],binding signal [4],binding signal [5],binding signal [6],binding signal [7],binding signal [8]
CCGCCG,"1.18 fold enrichment (6-mer frequency, TF over GST control)","1.2 fold enrichment (6-mer frequency, TF over GST control)","1.22 fold enrichment (6-mer frequency, TF over GST control)","1.34 fold enrichment (6-mer frequency, TF over GST control)","1.2 fold enrichment (6-mer frequency, TF over GST control)","1.31 fold enrichment (6-mer frequency, TF over GST control)","1.31 fold enrichment (6-mer frequency, TF over GST control)","1.23 fold enrichment (6-mer frequency, TF over GST control)"
CGTAAC,"1.09 fold enrichment (6-mer frequency, TF over GST control)","1.08 fold enrichment (6-mer frequency, TF over GST control)","1.15 fold enrichment (6-mer frequency, TF over GST control)","1.17 fold enrichment (6-mer frequency, TF over GST control)","1.07 fold enrichment (6-mer frequency, TF over GST control)","1.12 fold enrichment (6-mer frequency, TF over GST control)","1.16 fold enrichment (6-mer frequency, TF over GST control)","1.06 fold enrichment (6-mer frequency, TF over GST control)"
ACCTGG,"1.17 fold enrichment (6-mer frequency, TF over GST control)","1.33 fold enrichment (6-mer frequency, TF over GST control)","1.26 fold enrichment (6-mer frequency, TF over GST control)","1.2 fold enrichment (6-mer frequency, TF over GST control)","1.29 fold enrichment (6-mer frequency, TF over GST control)","1.19 fold enrichment (6-mer frequency, TF over GST control)","1.21 fold enrichment (6-mer frequency, TF over GST control)","1.28 fold enrichment (6-mer frequency, TF over GST control)"
AACCGG,"1.42 fold enrichment (6-mer frequency, TF over GST control)","1.43 fold enrichment (6-mer frequency, TF over GST control)","1.46 fold enrichment (6-mer frequency, TF over GST control)","1.8 fold enrichment (6-mer frequency, TF over GST control)","1.36 fold enrichment (6-mer frequency, TF over GST control)","1.52 fold enrichment (6-mer frequency, TF over GST control)","1.6 fold enrichment (6-mer frequency, TF over GST control)","1.5 fold enrichment (6-mer frequency, TF over GST control)"
TCATTA,"1.19 fold enrichment (6-mer frequency, TF over GST control)","1.08 fold enrichment (6-mer frequency, TF over GST control)","1.1 fold enrichment (6-mer frequency, TF over GST control)","1.06 fold enrichment (6-mer frequency, TF over GST control)","1.16 fold enrichment (6-mer frequency, TF over GST control)","1.09 fold enrichment (6-mer frequency, TF over GST control)","1.12 fold enrichment (6-mer frequency, TF over GST control)","1.06 fold enrichment (6-mer frequency, TF over GST control)"
ACCCTG,"1.04 fold enrichment (6-mer frequency, TF over GST control)","1.05 fold enrichment (6-mer frequency, TF over GST control)","1.01 fold enrichment (6-mer frequency, TF over GST control)","1.03 fold enrichment (6-mer frequency, TF over GST control)","1.04 fold enrichment (6-mer frequency, TF over GST control)","1.03 fold enrichment (6-mer frequency, TF over GST control)","1.13 fold enrichment (6-mer frequency, TF over GST control)","1.07 fold enrichment (6-mer frequency, TF over GST control)"
ACAACT,"1.4 fold enrichment (6-mer frequency, TF over GST control)","1.36 fold enrichment (6-mer frequency, TF over GST control)","1.39 fold enrichment (6-mer frequency, TF over GST control)","1.43 fold enrichment (6-mer frequency, TF over GST control)","1.14 fold enrichment (6-mer frequency, TF over GST control)","1.36 fold enrichment (6-mer frequency, TF over GST control)","1.35 fold enrichment (6-mer frequency, TF over GST control)","1.34 fold enrichment (6-mer frequency, TF over GST control)"
CGCCTC,"1.37 fold enrichment (6-mer frequency, TF over GST control)","1.49 fold enrichment (6-mer frequency, TF over GST control)","1.27 fold enrichment (6-mer frequency, TF over GST control)","1.39 fold enrichment (6-mer frequency, TF over GST control)","1.26 fold enrichment (6-mer frequency, TF over GST control)","1.43 fold enrichment (6-mer frequency, TF over GST control)","1.37 fold enrichment (6-mer frequency, TF over GST control)","1.42 fold enrichment (6-mer frequency, TF over GST control)"
CTTACG,"1.09 fold enrichment (6-mer frequency, TF over GST control)","1.05 fold enrichment (6-mer frequency, TF over GST control)","1.13 fold enrichment (6-mer frequency, TF over GST control)","1.1 fold enrichment (6-mer frequency, TF over GST control)","1.1 fold enrichment (6-mer frequency, TF over GST control)","1.15 fold enrichment (6-mer frequency, TF over GST control)","1.15 fold enrichment (6-mer frequency, TF over GST control)","1 fold enrichment (6-mer frequency, TF over GST control)"
